# Assay outcomes from PubChem BioAssay.
# TMEM16A act – mouse TMEM16A channel activation, primary screen | B-score at 10 µM | 0.3% of 340,000 active | Q8BHY3 | HEK293 TMEM16A/YFP-H148Q/I152L, iodide quench fluorescence; hits give low values;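 active means fluorescence-ratio B-score plate-corrected deviation score at least 3 library SD below zero, with starting fluorescence score within 5 deviations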;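 further: channel opened by trigger with iodide after compound preincubation; score built on the fluorescence ratio of max minus min over baseline; more negative score means more quench and so TMEM16A activation or potentiation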
# Target sequence (Q8BHY3 whole entry, looked up): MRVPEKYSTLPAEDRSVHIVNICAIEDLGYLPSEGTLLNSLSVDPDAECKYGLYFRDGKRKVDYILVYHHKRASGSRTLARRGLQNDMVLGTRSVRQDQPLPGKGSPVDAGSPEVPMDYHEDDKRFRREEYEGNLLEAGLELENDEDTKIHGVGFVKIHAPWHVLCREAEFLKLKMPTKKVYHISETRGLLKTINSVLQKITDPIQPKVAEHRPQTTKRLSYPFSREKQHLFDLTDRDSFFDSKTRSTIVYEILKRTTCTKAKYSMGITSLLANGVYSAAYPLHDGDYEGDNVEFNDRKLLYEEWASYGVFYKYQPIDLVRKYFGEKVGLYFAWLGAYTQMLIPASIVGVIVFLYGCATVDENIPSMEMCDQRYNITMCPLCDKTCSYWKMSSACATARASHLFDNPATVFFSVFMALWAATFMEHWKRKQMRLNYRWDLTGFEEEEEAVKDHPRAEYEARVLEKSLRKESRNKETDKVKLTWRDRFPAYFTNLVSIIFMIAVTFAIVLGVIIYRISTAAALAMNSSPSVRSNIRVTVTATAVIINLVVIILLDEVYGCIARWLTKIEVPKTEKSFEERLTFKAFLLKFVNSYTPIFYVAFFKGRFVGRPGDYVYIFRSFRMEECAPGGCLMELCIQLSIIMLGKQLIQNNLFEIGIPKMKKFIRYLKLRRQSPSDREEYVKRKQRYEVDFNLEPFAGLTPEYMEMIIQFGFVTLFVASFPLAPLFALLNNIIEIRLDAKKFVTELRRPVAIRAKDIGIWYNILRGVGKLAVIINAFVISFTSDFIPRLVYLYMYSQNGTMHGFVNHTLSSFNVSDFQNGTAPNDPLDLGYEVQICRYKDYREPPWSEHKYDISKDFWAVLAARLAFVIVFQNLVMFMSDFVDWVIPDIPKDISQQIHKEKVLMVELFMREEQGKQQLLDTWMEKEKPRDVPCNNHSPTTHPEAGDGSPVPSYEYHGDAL
# ANO1 block – inhibitors of mouse TMEM16A calcium-activated chloride channel; 1.2% of 310,000 active; normalized B-score (activity score, 25-100; higher = stronger inhibition) at 10 µM; HEK293 TMEM16A/YFP iodide influx fluorescence, ionomycin;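 active means ratio plate-corrected score three or more library SD toward inhibition, starting fluorescence score within five deviations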;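 further: score derived from kinetic fluorescence span divided by baseline fluorescence per well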
# CHT allo act – human CHT allosteric activation; 0.49% of 310,000 active; B-score at 10 µM; AID 488977; CHT-expressing cells, membrane potential dye, choline EC20; hits give high values; LV-AA mutant CHT in HEK293 cells;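 active means initial fluorescence not abnormally high and integrated response B-score, plate-corrected, over 3 SD above library mean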
# CHT block – human CHT choline transport inhibition. CHT-expressing cells, membrane potential dye, choline response; hits give low values. B-score at 10 µM. 0.86% of 310,000 active. AID 488975;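 active means B-score over 3 SD under the library average, and starting fluorescence ratio not unusually high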;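 further: choline stimulus applied at its EC90 after an EC20 pre-addition; B-score computed on integrated fluorescence ratio after choline addition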
# CHT inh conf – human CHT inhibition, confirmatory screen; 70% of 2,400 active; CHT-expressing cells, choline membrane potential dye; LV-to-AA substituted CHT, HEK293 cells; AID 493221; CHT activity remaining % of control (hits give low values), % at 10 µM; shares compounds with CHT block;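 active means choline transporter activity left, mean of duplicates at 10 µM, below buffer-only control mean minus 3 SD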;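 further: depolarization triggered by choline at its EC90 following an EC20 pre-addition; 0% = hemicholinium-3 full block and 100% = buffer-only control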
# HEK293 MPD ctr – counter-screen for CHT inhibitors: effect in parental HEK293 cells; shares compounds with CHT block; membrane potential dye, choline response; active = decrease or increase beyond buffer ±3SD; membrane potential ratio readout (active if shifted either direction beyond buffer ±3SD; no single direction) at 10 µM; 4% of 2,400 active; AID 493222;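 further: parental cells lack the transporter so any hit is non-specific; ratio is peak minus trough fluorescence over baseline after EC90 choline challenge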
# The depositor's hits bear a star; i = inactive; x = not tested or not shown. Rows were chosen to be rich in hits. Some 2.4% of all compounds tested hit in one or more screens of this group.
SMILES,TMEM16A act,ANO1 block,CHT allo act,CHT block,CHT inh conf,HEK293 MPD ctr
CSc1ncccc1C(=O)OCC(=O)NCc1cccs1,i,x,x,x,x,x
CN1CCN(c2ccc(S(=O)(=O)N3CCCCC3)cc2NC(=O)CSCc2ccccc2)CC1,i,i,i,-6.81*,47.8%*,i
O=[N+]([O-])c1ccc(OCCO)nc1,i,i,i,i,x,x
CCN1CCN(c2cc(C)c3cc(NC(=S)N4CCCC4)ccc3n2)CC1,i,i,i,i,x,x
CCOC(=O)c1ccccc1Oc1c(F)c(F)nc(NCCO)c1F,i,i,i,-5.47*,54.6%*,i
CCCNC(=O)C(Cc1ccc(I)cc1)NC(=O)c1ccc2ccccc2n1 (stereo not given),i,x,x,x,x,x
O=C(CSc1nnc(-c2ccco2)n1Cc1ccco1)NCc1ccccc1,i,i,i,-5.12*,i,i
CCN=C(NCC)SC1CC(=O)N(c2ccc(OC)cc2)C1=O (stereo not given),i,i,i,i,x,x
CC1(C)CC2CC(C)(CN2c2ncnc3ccccc23)C1 (stereo not given),i,i,i,-5.12*,47.7%*,i
O=c1cc(N2CCN(c3ccc(F)cc3)CC2)[nH]c(=O)n1Cc1ccc(F)cc1,i,i,i,i,x,x
CC(/C=C1\SC(=O)N(CCCC(=O)O)C1=O)=C\c1ccccc1,i,i,i,-5.01*,64.0%*,i
Cc1cc(N2CCCC2=O)cc(C)c1S(=O)(=O)NCCOc1ccccc1,i,i,i,-5.86*,66.9%*,-8.45*
CCOc1ccc(N(C(=O)CNC(=O)c2cccs2)C(C(=O)NCC2CCCO2)c2ccc(OC)c(OC)c2)cc1 (stereo not given),i,i,i,i,x,x
Cc1oc(C(C)(C)C)cc1C(=O)Nc1cccc(/C=C\C(=O)O)c1,i,i,i,i,x,x
CCSc1nnc(NC(=O)c2ccc3nc[nH]c3c2)s1,i,x,x,x,x,x
CCn1c(SCC(=O)N=Nc2c(O)[nH]c3ccccc23)nc2ccccc21,i,i,i,-6.97*,54.0%*,i
CC1(C)Cc2c(C#N)c(N3CCCC3)nc(-c3ccco3)c2CO1,i,i,i,i,x,x
Cn1cccc1C(=O)OCC(=O)Nc1sccc1C#N,i,x,x,x,x,x
CC(NC(=O)C1c2ccccc2Oc2ccccc21)C1CCCO1 (stereo not given),i,i,i,-5.72*,67.9%*,i
N#C/C(=C\c1cccnc1)C(=O)Nc1cccc(Cl)c1,i,i,i,i,x,x
O=S(=O)(NCCN1CCOCC1)c1cccs1,i,i,i,-9.34*,i,i
COc1ccccc1Nc1ncnc2ccc(C)cc12,i,i,i,-5.37*,60.6%*,i
O=c1[nH]ncc(N2CCCC2)c1Cl,i,i,i,-9.96*,41.9%*,i
CCCCCCCCN1[C@@H](CC(C)=O)c2cc(C(F)(F)F)ccc2S1(=O)=O,i,i,i,i,x,x
O=C(O)C1C2C=CC(C2)C1C(=O)Nc1ccc(Cl)c(Cl)c1 (stereo not given),i,i,i,i,x,x
SMILES,TMEM16A act,ANO1 block,CHT allo act,CHT block,CHT inh conf,HEK293 MPD ctr
O=[N+]([O-])c1cn(Cc2ccccc2)cn1,i,i,i,i,x,x
Cc1sc2nc(C3CC3)nc(SCC(=O)N3CCc4ccccc4C3)c2c1C,i,i,i,i,x,x
c1nc(NCCN2CCOCC2)c2c3c(sc2n1)CCCCC3,i,x,x,x,x,x
O=C(NCc1cccnc1)c1ccc(-c2ccc(Cl)cc2)o1,i,i,i,i,x,x
Cc1ccc(-c2nnc(N3CCCCC3)c3ccccc23)cc1S(=O)(=O)N1CCN(C)CC1,i,i,i,-7.27*,41.9%*,i
Cc1c(C)n(O)c2ccc3nonc3c12,i,i,i,-6.82*,6.2%*,i
CCCCCn1c(CCNC(=O)CCC)nc2ccccc21,i,i,i,-6.16*,60.0%*,i
O=C(C[C@H]1C/C=C\CC[C@@H](Cc2ccc(F)cc2)C(=O)OC[C@H]2CCCN2C1=O)N[C@@H](CO)Cc1ccccc1,i,x,x,x,x,x
CC(C)(C)C(=O)NC(=S)Nc1cc(C(F)(F)F)ccc1N1CCOCC1,i,i,i,-5.03*,i,i
O=c1oc2ccccc2c(Cl)c1CN1CCCCC1,i,i,i,-6.86*,31.0%*,i
O=C(NN1C(=O)/C(=C/c2ccc(O)c(O)c2)SC1=S)c1ccccc1,i,i,i,i,x,x
CCN(CC)C(=O)c1nn(-c2ccccc2)c2c1C1CCC2(C)C1(C)C (stereo not given),i,i,i,i,x,x
C#CCNC(=O)C1=C[C@H](c2ccccc2)[C@@H](CCCO)[C@H](OCC)O1,i,i,i,i,x,x
CCC(Oc1ccc2c(c1)C(=O)CC(C)(C)O2)C(=O)NCCN1CCCCCC1 (stereo not given),i,i,i,-6.41*,31.0%*,i
Cc1ccc2nc(NC(=O)CN3C(=O)C4CC=CCC4C3=O)sc2c1 (stereo not given),i,i,i,-5.2*,i,i
Cc1ccc(-c2cc(C(=O)N/N=C/C(Br)=C/c3ccccc3)n[nH]2)o1,i,i,i,i,x,x
O=C(Nc1ccc(S(=O)(=O)N2CCOCC2)cc1)c1ccc(Cl)cc1Cl,i,i,i,-6.39*,43.3%*,i
O=S(=O)(Nc1ccc(S(=O)(=O)Nc2ncccn2)cc1)c1ccc(Cl)cc1,i,i,i,i,x,x
CCn1c(SCC(=O)N/N=C/C=C\c2ccccc2[N+](=O)[O-])nc2ccccc21,i,i,i,i,x,x
O=C(CSc1ncnc2scc(-c3ccccc3)c12)NC1CCS(=O)(=O)C1 (stereo not given),i,i,i,-6.16*,i,i
O=c1oc2ccc([N+](=O)[O-])cc2c(N2CCOCC2)c1[N+](=O)[O-],x,i,i,i,x,x
CCOC(=O)C1CCN(C(=O)c2ccc(NC(=O)C3CCCO3)cc2)CC1 (stereo not given),i,i,i,i,x,x
CC(C)N1CCc2c(sc(NC(=O)c3ccc(S(=O)(=O)N4CCOCC4)cc3)c2C#N)C1,i,i,i,i,x,x
O=C(NNC1=C(C(=O)C(F)(F)F)CCC1)c1ccccc1O,i,100*,i,-6.49*,30.6%*,i
O=C(NN1C(=O)/C(=C/c2cccs2)SC1=S)c1ccncc1,i,i,i,-10.1*,7.4%*,i
CCn1c(N2CCN(S(=O)(=O)c3ccc(OC)cc3)CC2)nc2ccccc21,i,i,i,-7.93*,71.3%*,i
